VDR inh – vitamin D3 receptor (human) inhibition. actives 0.93% (n = 400,000). Potency, µM, inactives show max response, negative = inhibition, usual class: inhibitors. VDR-SRC2-3 peptide fluorescence polarization, 2 h; note: potency is the fitted concentration of half-maximal effect
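VDR–SRC2-3 interaction, FP format. Cmpds 23 nl via pintool, brief spin, 2 h ambient incubation.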
G9a block – inhibitors of human histone lysine methyltransferase G9a. G9a H3K9 monomethylation, AlphaScreen, 2 h. actives 8.8% (n = 350,000). Potency, µM (top dose mostly 102 µM), for the others: top-dose activity, negative = inhibition, actives largely listed as inhibitors. Q96KQ7; note: potency is the fitted concentration of half-maximal effect; nearly all actives have a fitted effect of over 75% in size
Target sequence (Q96KQ7 913-1193 limits assumed): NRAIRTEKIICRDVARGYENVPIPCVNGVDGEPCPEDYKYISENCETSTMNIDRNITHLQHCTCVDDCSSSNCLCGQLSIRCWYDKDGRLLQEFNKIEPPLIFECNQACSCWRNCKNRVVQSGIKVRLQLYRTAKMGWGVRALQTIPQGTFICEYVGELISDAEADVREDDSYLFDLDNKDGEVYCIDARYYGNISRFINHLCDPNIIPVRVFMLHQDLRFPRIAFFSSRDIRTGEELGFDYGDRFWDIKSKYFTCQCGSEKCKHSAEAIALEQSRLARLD
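Chemiluminescent proximity detection of H3K9 monomethylation, read after 10 min bead incubation in the dark. Reaction: 20 nM G9a, 500 nM biotin-H3K9 peptide, 20 uM SAM cofactor, 2 h, room temperature, following 15 min enzyme-compound preincubation.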
MmCpn inh – M. maripaludis TRiC chaperonin inhibition. actives 0.031% (n = 330,000). purified Mm-Cpn ATPase, ADP Transcreener TR-FRET. AID 504842. Potency, µM (top dose mostly 76.9 µM), for the others: at the top dose activity, negative = inhibition, most hits filed as inhibitors; note: potency is the fitted concentration of half-maximal effect; nearly all actives have a fitted effect of over 80% in size
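TR-FRET (320 nm excitation; 590 and 665 nm emission) reports ADP made from 10 uM ATP by 25 nM enzyme; compounds were preincubated 10 min, reaction run 30 min, both at 37°C.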
Sfp inh – Sfp phosphopantetheinyl transferase inhibition; Potency, µM, for inactives: largest response in the series, negative = inhibition, actives largely listed as inhibitors; Biochemical Sfp PPTase activity, qHTS; AID 1490; Q9F4F7; actives 3.5% (n = 310,000);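 note: the enzyme is Sfp with the accession as filed and its product quenches rhodamine fluorescence; potency is the fitted concentration of half-maximal effect; 0% = enzyme reaction without inhibitor and -100% = no enzyme wells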
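Compounds were incubated with enzyme (final 15 nM) for 15 min at room temperature before substrate addition started the reaction. Fluorescence at 525 nm excitation, 598 nm emission was recorded immediately and after 30 minutes.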
PLK1 PBD block – inhibitors of human PLK1 polo-box domain binding; Plk1 PBD binding of FITC phosphopeptide, fluorescence polarization; Potency, µM, without a hit: max response, negative = inhibition, actives largely listed as inhibitors; actives 2.8% (n = 360,000); note: potency is the fitted concentration of half-maximal effect; series mostly up to about 57 µM; nearly all actives have a fitted effect of over 65% in size
CCT modulator – modulators of cytosolic chaperonin (CCT/TRiC) activity; activity change, % (no concentration beside the values), hits read low; actives 0.3% (n = 360,000); purified chaperonin ATPase assay, HTRF ADP detection, 30 min; in the data active = activity change below about -30%
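Nucleotide hydrolysis assay: TRiC at 20–40 nM final (set by batch activity) with 10 uM ATP, 30 min at 37 °C, in presence of 76 uM compound. Detection by competitive ADP HTRF, 30 min ambient.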
Numbers without * were called inactive; ? = inconclusive; nt = no result shown; [ ] = dose if it differs, or a comment. Compounds with a hit are over-represented: about 10% of the library has one in this group of screens. Unless noted, calls come from the whole dose curve; as a rule, active = well fitted curve in the direction sought with a large enough effect; inconclusive = small, poorly fitted or top-dose-only effect, or another doubt; inactive = no such curve, though single readings can be large; an effect the other way counts as inactive or inconclusive. Unless noted, % is set by controls: 0 for no effect and ±100 for the full control effect.

SMILES | VDR inh | G9a block | MmCpn inh | Sfp inh | PLK1 PBD block | CCT modulator
Cc1ccc(S(=O)(=O)N2CCOCC2)cc1NC(=O)COc1ccc(C(=O)c2ccccc2)cc1 | 89µM* | -3%[12.7 µM] | ? | nt | -8% | 0
CC1CCc2nc3ccc(S(=O)(=O)N4CCC(C(=O)O)CC4)cc3c(C(=O)O)c2C1 (configuration not stated) | 2% | 32µM* | -3% | 8% | 3% | 0
COc1ccc(Cl)cc1NC(=O)CC1CCCC1 | -5% | 27% | 3% | -2% | 1% | 0
N=C(N)SCCc1cnc[nH]1 | -17% | 7.5µM* | -1% | -112% | -29% | 0
COc1ccc(C(C)=O)cc1CSc1nnc(Nc2ccccc2)s1 | 8% | -18%[59 µM] | -3% | -6% | -13% | 4
CCC(=O)N1CCc2cc(Br)cc(S(=O)(=O)CCC(=O)Nc3ccc(Cl)cc3)c21 | -1% | -4%[59 µM] | nt | nt | nt | nt
COc1ccc(/C(O)=C2/C(=O)C(=O)N(CCN(C)C)C2c2cccnc2)cc1OC (configuration not stated) | -18% | ? | -1% | 5% | -11% | 0
CN(C)c1ccc(NC(=O)Cn2c(SCc3ccc(F)cc3)nc3cccnc32)cc1 | 6% | -36%[59 µM] | nt | nt | nt | nt
COc1cccc(N2CCN(C(=O)c3ccc(=O)oc3)CC2C)c1 (configuration not stated) | 2% | ? | -1% | 35µM* | -14% | -2
Cc1ccc(C(=O)N2CCN(CCc3ccncc3)CC2)cc1 | 22% | -2%[59 µM] | nt | nt | nt | nt
O=C(NC1CC(=O)N(c2ccc(F)cc2)C1)c1ccc(S(=O)(=O)N2CCCCC2)cc1 (configuration not stated) | 4% | -4%[59 µM] | nt | nt | nt | nt
O=C1OC2(c3ccccc31)c1ccccc1-c1ccccc12 | -1% | nt | nt | nt | -4% | -2
Cc1ccc(NC(=O)CSc2ccc(Br)cc2)cc1S(=O)(=O)N1CCOCC1 | -27% | 0%[59 µM] | 1% | nt | 12µM* | -1
CCC(C(=O)Nc1ccc(C(=O)OC)cc1)n1nc(-c2ccc(C)c(C)c2)ccc1=O (configuration not stated) | 11% | ? | nt | nt | nt | nt
CCC1OC(=O)C(C)[C@@H](O[C@H]2C[C@@](C)(OC)C(O)C(C)O2)C(C)[C@@H](O[C@@H]2OC(C)CC(N(C)C)C2O)[C@@](C)(O)CC(C)CN(C)C(C)C(O)[C@]1(C)O (some centres not stated) | -7% | 9%[2.33 µM] | nt | 28% | nt | nt
COc1cc2c(cc1OC)n(CC(=O)NC1CCCCCC1)n1c(C)cc(=O)nc21 | -8% | 23% | -20% | 3% | 27µM* | 2
COC(=O)c1ccccc1NC(=O)c1c(C)oc2ncn(C)c(=O)c12 | -17% | -6%[59 µM] | nt | nt | nt | nt
CCC(Cn1nnc2ccccc2c1=O)NC(=O)Nc1cccc(C)c1C (configuration not stated) | 2% | 10%[59 µM] | nt | nt | nt | nt
Cc1ccc(Cc2c(C)nc3nc(SCC(=O)NCc4ccco4)nn3c2C)cc1 | -8% | nt | -3% | -37% | -8% | -1
CN=C1S/C(=C\c2ccc(N3CCCC3)c(F)c2)C(=O)N1C | 11% | 7% | 1% | 71µM* | -23% | -2
CC(CNCC1CCCO1)COc1ccccc1 (configuration not stated) | -2% | ? | -4% | 6% | 30µM* | -1
CC(=O)Oc1cc2oc(=O)c3c(c2cc1Cl)CCC3 | -16% | ? | -3% | -8% | 6µM* | -5
Cc1cc(C)cc(OC(C)C(=O)Nc2ccccc2C(=O)NCc2cccnc2)c1 (configuration not stated) | -20% | 50µM* | 1% | 35µM* | -8% | -5
Cc1ccccc1C(=O)Nc1nnc(S(=O)(=O)N2CCCCCC2)s1 | -9% | 14µM* | -1% | 21% | -14% | 1
N#Cc1nc(-c2ccc(OCc3ccccc3)cc2)oc1NCc1cccnc1 | 9% | ? | 0% | -2% | -6% | -36*
COc1ccc(-n2cc(-c3ccccc3)c3c(Nc4ccc(OC)c(OC)c4)ncnc32)cc1 | 5% | -29%[59 µM] | nt | nt | nt | nt
COCC(=O)n1nc(NCc2ccc(OC)cc2)nc1NCc1ccc(OC)cc1 | -28% | ? | -1% | 8% | 12µM* | 1
C#CCOc1ccccc1CNC1CCN(Cc2ccccc2)CC1 | -6% | 11µM* | -4% | 79µM* | -15% | -4
COc1ccc2c(c1)Cc1sc(NC(=O)c3cccc(Cl)c3)nc1-2 | -28% | ? | nt | nt | nt | nt
Cc1ccc(NC(=O)N(Cc2cn(C)c3ccccc23)C2CCCCC2)cc1C | -9% | -11%[59 µM] | nt | nt | nt | nt
